Measurements published in the supplement of paper PMC11624193, “Coupling cellular drug-target engagement to downstream pharmacology with CeTEAM” (Nature Communications, 2024).
Counter-ions that a name gives are not always drawn. Unmarked numbers belong to inactive results.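 Rule for the calls: active = log2 fold change beyond 2 SD from the library mean after excluding viability outliers; inactive = within 2 SD.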

target: PARP1 L713F-nLuc biosensor (HCT116) (UniProt P09874); assay: PARP1 L713F-nLuc/akaLuc ratio relative to DMSO control (biosensor stabilization) (fold change); higher = more PARP1 biosensor stabilization (target engagement / stabilizer), active = hit call of the paper; settings: stock concentration (mM; final µM = stock mM x 1): 10; 24 h
Sequence (P09874 whole entry L713F, looked up): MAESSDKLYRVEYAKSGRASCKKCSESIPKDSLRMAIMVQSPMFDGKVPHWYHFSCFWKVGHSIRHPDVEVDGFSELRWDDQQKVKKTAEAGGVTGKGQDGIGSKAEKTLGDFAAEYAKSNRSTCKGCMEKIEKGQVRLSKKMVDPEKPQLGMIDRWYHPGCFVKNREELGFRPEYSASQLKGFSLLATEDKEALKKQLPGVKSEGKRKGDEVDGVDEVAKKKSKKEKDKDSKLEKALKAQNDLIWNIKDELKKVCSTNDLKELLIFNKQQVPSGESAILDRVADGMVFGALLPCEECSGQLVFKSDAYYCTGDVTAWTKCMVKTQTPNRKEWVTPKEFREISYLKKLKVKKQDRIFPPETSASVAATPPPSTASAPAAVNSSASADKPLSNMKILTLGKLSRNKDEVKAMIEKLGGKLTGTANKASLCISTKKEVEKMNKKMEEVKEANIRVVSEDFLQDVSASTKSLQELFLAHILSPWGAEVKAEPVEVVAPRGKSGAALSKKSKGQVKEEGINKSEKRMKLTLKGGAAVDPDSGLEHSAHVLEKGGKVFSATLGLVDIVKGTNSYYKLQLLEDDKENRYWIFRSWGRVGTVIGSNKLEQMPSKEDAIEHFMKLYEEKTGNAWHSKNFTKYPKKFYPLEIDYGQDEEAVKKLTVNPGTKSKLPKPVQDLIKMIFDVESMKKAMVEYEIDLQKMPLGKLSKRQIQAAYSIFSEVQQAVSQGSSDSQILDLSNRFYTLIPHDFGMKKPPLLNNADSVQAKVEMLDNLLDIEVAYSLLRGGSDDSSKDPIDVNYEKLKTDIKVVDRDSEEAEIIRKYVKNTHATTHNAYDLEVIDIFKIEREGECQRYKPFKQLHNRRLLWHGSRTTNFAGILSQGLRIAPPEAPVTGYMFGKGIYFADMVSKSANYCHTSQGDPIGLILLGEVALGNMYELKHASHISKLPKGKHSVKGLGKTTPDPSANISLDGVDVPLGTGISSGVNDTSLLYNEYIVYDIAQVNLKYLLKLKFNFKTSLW

Structure (SMILES)	PARP1 L713F-nLuc/akaLuc ratio
c1cc(-c2cnn3cc(-c4ccc(OCCN5CCCCC5)cc4)cnc23)ccn1 [Dorsomorphin]	1.11
O=C(O)CNC(=O)c1ncc(-c2cccc(F)c2)cc1O	0.618
Cc1cccc(-c2nn3c(c2-c2ccnc4ccc(C(N)=O)cc24)CCC3)n1	0.664
Cc1ccc(F)c(NC(=O)Nc2ccc(-c3cccc4[nH]nc(N)c34)cc2)c1 [Linifanib (ABT-869)]	3.59 (active)
CC1(C)CCC(CN2CCN(c3ccc(C(=O)NS(=O)(=O)c4ccc(NCC5CCOCC5)c([N+](=O)[O-])c4)c(Oc4cnc5[nH]ccc5c4)c3)CC2)=C(c2ccc(Cl)cc2)C1 [Venetoclax (ABT-199, GDC-0199)]	0.901
O=c1[nH]nc2c3c(cccc13)N=C(CN1Cc3ccccc3C1)N2	8.18 (active)
Cc1nc2cccc(N)c2c(=O)n1C1CCC(=O)NC1=O (configuration not stated) [Avadomide(CC-122)]	0.983
CC[C@H](C)[C@H](NC(=O)[C@H](CCCCN)NC(=O)[C@H](CC(C)C)NC(=O)[C@@H]1CCCN1C(=O)[C@H](CCC(=O)O)NC(=O)[C@H](Cc1ccc(O)cc1)NC(=O)[C@@H](NC(=O)[C@H](CO)NC(=O)CNC(=O)[C@H](CO)NC(=O)[C@H](CCCN=C(N)N)NC(=O)[C@H](CCCCN)NC(=O)[C@@H](NC(=O)[C@@H](N)CCCN=C(N)N)[C@@H](C)O)C(C)C)C(=O)O [Malantide]	1.76
CCN(CC)Cc1cc(Nc2ccnc3cc(Cl)ccc23)ccc1O [Amodiaquine (dihydrochloride dihydrate)]	0.819
CC(=O)NCC(=O)N1[C@@H]2CC[C@H]1c1ccc(Nc3ncc(C(F)(F)F)c(NC4CCC4)n3)cc12	1.27
O=C(O)CCCCC(CCSCc1ccccc1)SCc1ccccc1 (configuration not stated)	1.06
Cc1csc(-c2nnc(Nc3ccc(Oc4ncccc4-c4ccnc(N)n4)cc3)c3ccccc23)c1	1.02
CCNC(=O)C#Cc1ccc2c(C(=Nc3ccc(CN(C)C)cc3)c3ccccc3)c(O)[nH]c2c1	0.604
C[C@@H]1O[C@@H](O[C@H]2[C@H](OC(=O)[C@]34CCC(C)(C)C[C@H]3C3=CC[C@@H]5[C@@]6(C)C[C@H](O)[C@H](O[C@@H]7O[C@H](CO)[C@@H](O)[C@H](O)[C@H]7O)C(CO)(CO)[C@@H]6CC[C@@]5(C)[C@]3(C)C[C@H]4O)OC[C@H](O)[C@@H]2O)[C@H](O)[C@H](O)[C@H]1O[C@@H]1OC[C@@H](O)[C@H](O[C@@H]2OC[C@](O)(CO)[C@H]2O)[C@H]1O [Platycodin D]	0.771
CN1CCN(CCOc2cc(OC3CCOCC3)c3c(Nc4c(Cl)ccc5c4OCO5)ncnc3c2)CC1 [Saracatinib (AZD0530)]	0.92
O=C(O)c1ccc(-c2c[nH]c3ncc(-c4ccccc4)cc23)cc1C1CCCC1	0.793
CO[C@H]1C[C@@H]2CC[C@@H](C)[C@@](O)(O2)C(=O)C(=O)N2CCCC[C@H]2C(=O)O[C@H]([C@H](C)C[C@@H]2CC[C@@H](OCCO)[C@H](OC)C2)CC(=O)[C@H](C)/C=C(\C)[C@@H](O)[C@@H](OC)C(=O)[C@H](C)C[C@H](C)/C=C/C=C/C=C/1C [Everolimus (RAD001)]	0.669
COc1cc2ncnc(Nc3cccc(Cl)c3F)c2cc1OC(=O)N1CCN(C)C[C@H]1C	1.31
COc1cc(OC)cc(N(CCNC(C)C)c2ccc3ncc(-c4cnn(C)c4)nc3c2)c1	1.09

Structure (SMILES)	PARP1 L713F-nLuc/akaLuc ratio
NC(=O)[C@H]1CCCc2c1[nH]c1ccc(Cl)cc21 [(S)-Selisistat]	0.706
N[C@H]1CC[C@H](N[C@@H]2C[C@H]2c2ccccc2)CC1 [Iadademstat (dihydrochloride)]	1.06
CN(C)C(=N)NC(=N)N [Metformin HCl]	0.701
CNS(=O)(=O)Nc1nccc(Cc2c(C)c3ccc(Oc4ncccn4)cc3oc2=O)c1F	0.435
CNC(=O)c1ccc(N2C(=S)N(c3ccc(C#N)c(C(F)(F)F)c3)C(=O)C2(C)C)cc1F [Enzalutamide (MDV3100)]	0.993
N#Cc1ccnc(N2C(=O)CC[C@H]2C(=O)N(c2cncc(F)c2)[C@H](C(=O)NC2CC(F)(F)C2)c2ccccc2Cl)c1 [Ivosidenib (AG-120)]	0.863
CC(=O)N1CCN([C@H]2CCC[C@@H](NC(=O)c3cc4c(F)ccc(C)c4[nH]3)C2)CC1	1.5
Nc1ncn([C@@H]2O[C@H](CO)[C@@H](O)[C@H]2O)c(=O)n1 [5-Azacytidine]	2.35
CC(=O)Nc1ccc(NC(=S)NC(=O)c2ccc(C(C)(C)C)cc2)cc1 [Tenovin-1]	0.509
CC(NC(=O)c1ccccc1/N=C/c1c(O)ccc2ccccc12)c1ccccc1 (configuration not stated) [Sirtinol]	0.699
Cc1c(-c2cnccn2)ssc1=S [Oltipraz]	0.846
CNCc1ccc(-c2cc3cc(F)cc(C(N)=O)c3o2)cc1 [Mefuparib (hydrochloride)]	10.5 (active)
CNC[C@@H](O)COc1ccc(Cl)c(-c2nc(-c3c(C)noc3C)c(C)c(N3CC4(CCN(C(=O)OC)CC4)C3)n2)c1	0.955
Cc1nc(N)nc(N)c1-c1ccc(Cl)c(Cl)c1 [Metoprine]	0.685
COc1cc2ncnc(Nc3cc(Br)c(O)c(Br)c3)c2cc1OC	1.37
Nc1ccc(S(=O)(=O)NCCc2ccccc2)cc1	0.888
Cc1ncc(F)c(Nc2n[nH]c3c2CN(C(=O)N2C[C@@H](C)N(CC4CCOCC4)C[C@@H]2C)C3(C)C)n1	1.25
COCC(=O)Nc1cc(Sc2ccccc2)ccc1N=C(NC(=O)OC)NC(=O)OC [Febantel]	1.6
